Experimental data as given in PubChem BioAssay.
“And” between values parts separate entries of the source, which are not always exact repeats. Equal entries are not always repeated. Records with an inconclusive call do not appear. The source made the active and inactive calls.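 How the source made its calls, unless noted: active means compounds whose cell count with miR-34 switched on is under 0.7 times the count with it off; inactive means the rest.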

What was measured:
[1] = hESC survival regulators, cell-based (AID 493140; call rule not given here;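 further: cells exposed to compounds for four days before counting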); details: human embryonic stem cell survival screen; stronger effect = higher value
[2] = liver-stage malaria parasite growth inhibition, primary screen, cell-based, HepG2, luciferase luminescence, HepG2 viability (AID 624349; in the data active means parasite load remaining mostly below about 12%, no sharp cut-off; inactive means mostly above about 10%;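 further: 100% = mean of DMSO negative control wells on the same plate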); details: P. berghei liver stage in HepG2, luciferase luminescence, concentration not given here; parasite load remaining: stronger effect = lower value; viability: measured here: HepG2 viability without parasites
[3] = stimulators of nuclear beta-catenin in C2C12, primary screen, imaging, WNT3A-conditioned medium, mouse C2C12, NPC library (AID 1117326; in the data active means nuclear beta-catenin stimulation mostly above about 4.2%, no sharp cut-off; inactive means mostly below about 10%; further: reference of the scale not given here); details: stronger effect = higher value
[4] = stimulators of insulin release from INS-1E, primary screen, cell-based, 5 mM glucose, NPC library (AID 1117329;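 active means compound raises insulin release from rat beta cells at 5 mM glucose, no numeric limit stated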; further: reference of the scale not given here); details: rat INS-1E insulin secretion, at 10 µM, stronger effect = higher value
[5] = growth inhibition of GSK3B-pretreated HCT116 cells – cell-based, CellTiter-Glo, 0.2 to 20 µM (AID 1117336;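 active means compounds lowering colon cancer cell viability after pretreatment blocking the GSK3B kinase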); details: HCT116 viability after GSK3B inhibitor, at 20 µM, stronger effect = higher value
[6] = inhibition of endothelial tube formation, primary screen, imaging, VEGF stimulated, CD31 staining, tube area, NPC library (AID 1117340;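 active means compound that reduces growth-factor-driven endothelial tube area in a mixed cell culture, no cutoff stated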); details: VEGF-stimulated ADSC/ECFC co-culture, at 10 µM, stronger effect = higher value
[7] = glucagon-like peptide 1 release enhancers, primary assay, NCI-H716 cell line, NPC library (AID 1117341;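 active means compound raises GLP1 secretion from the human gut endocrine cells, with no numeric limit stated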; further: reference of the scale not given here); details: NCI-H716 cells, at 10 µM, stronger effect = higher value
[8] = HCT116 colon cancer cell growth inhibition, primary screen, CellTiter-Glo luminescence, NPC library (AID 1117342;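 active means compounds that lower survival of HCT116 colon cancer cells in the luminescence readout, no numeric limit stated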); details: at 20 µM (top of the series)
[9] = CellTiter-Glo luminescent readout of SW480 viability loss, NPC library primary (AID 1117343;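 active means compounds that lower viability of the colon cancer cells in the luminescence readout, with no numeric limit stated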); details: CellTiter-Glo luminescence; at 20 µM (top of the series) unless noted
[10] = decreased DLD-1 cellular survival, CellTiter-Glo luminescent readout, NPC compound collection, primary HTS (AID 1117346;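 active means compounds that lower survival of DLD-1 colon cancer cells in the luminescence readout, no cutoff given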); details: DLD-1 viability, CellTiter-Glo luminescence; at 20 µM (top of the series)
[11] = sensitizers of A549 cells to miR-34 induction, primary screen, imaging, A549 dox-inducible miR-34, nuclei and caspase counts (AID 1347080); details: A549 miR-34 inducible, Hoechst nuclei count, 48 h
[12] = survival rescue of mitochondrial mutant cells in low glucose, primary screen, MELAS cybrids, Rieske KO mouse fibroblasts, CellTiter-Glo (AID 1508586;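 active means mean z-score across replicates of 1.96 or higher in either the MELAS or the Rieske mutant cell line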;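 further: z relative to plate mean and SD of compound and empty wells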)
[13] = viability rescue of complex I mutant cybrids, primary screen, cell-based, galactose medium, ATP luminescence (AID 1645843;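 active means z-score of at least 1.8 in each of two replicates, scored against plate mean and spread of sample wells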;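 further: positive z means more ATP and so rescue of galactose-driven cybrid death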); details: complex I mutant cybrid cells, 72 h, stronger effect = higher value
[14] = target: NAD(+) hydrolase SARM1 (Homo sapiens) (UniProt Q6SZW1); experiment: SARM1 TIR NADase inhibitors, cell lysate, NAD-Glo luminescence (AID 1508614;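 active means compound whose remaining NAD level is above about 45 nM, limit read from the data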); details: SAM-TIR HEK293T lysate NADase, at 1 µM, stronger effect = higher value
Sequence of NAD(+) hydrolase SARM1 (Homo sapiens) (Q6SZW1 whole entry, looked up): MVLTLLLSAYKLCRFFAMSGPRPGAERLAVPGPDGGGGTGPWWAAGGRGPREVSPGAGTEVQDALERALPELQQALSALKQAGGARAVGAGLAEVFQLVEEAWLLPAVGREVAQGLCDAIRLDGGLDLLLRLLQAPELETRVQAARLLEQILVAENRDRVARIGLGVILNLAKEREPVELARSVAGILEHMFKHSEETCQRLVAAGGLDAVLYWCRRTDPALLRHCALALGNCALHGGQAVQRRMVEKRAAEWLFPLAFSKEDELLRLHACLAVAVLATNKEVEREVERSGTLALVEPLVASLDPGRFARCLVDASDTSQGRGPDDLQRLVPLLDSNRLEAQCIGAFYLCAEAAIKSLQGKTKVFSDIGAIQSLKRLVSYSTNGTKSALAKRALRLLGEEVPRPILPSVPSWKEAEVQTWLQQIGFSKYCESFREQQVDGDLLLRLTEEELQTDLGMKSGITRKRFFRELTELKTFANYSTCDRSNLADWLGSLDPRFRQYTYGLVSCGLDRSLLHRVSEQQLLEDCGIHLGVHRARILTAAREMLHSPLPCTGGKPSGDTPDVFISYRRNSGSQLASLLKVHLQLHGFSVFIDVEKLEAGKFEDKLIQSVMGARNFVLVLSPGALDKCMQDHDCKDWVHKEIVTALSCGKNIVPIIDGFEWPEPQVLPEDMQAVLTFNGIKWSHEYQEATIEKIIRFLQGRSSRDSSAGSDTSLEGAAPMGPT

[15] = target: ATP-dependent translocase ABCB1 (Homo sapiens) (UniProt P08183); experiment: MDR1 (ABCB1) efflux transporter inhibition, cell-based (AID 377; in the data active means fluorescence slope change above about 50%); details: MDR1-expressing cells, fluorescent substrate accumulation slope; stronger effect = higher value; concentration not given here
Sequence of ATP-dependent translocase ABCB1 (Homo sapiens) (P08183 whole entry, looked up): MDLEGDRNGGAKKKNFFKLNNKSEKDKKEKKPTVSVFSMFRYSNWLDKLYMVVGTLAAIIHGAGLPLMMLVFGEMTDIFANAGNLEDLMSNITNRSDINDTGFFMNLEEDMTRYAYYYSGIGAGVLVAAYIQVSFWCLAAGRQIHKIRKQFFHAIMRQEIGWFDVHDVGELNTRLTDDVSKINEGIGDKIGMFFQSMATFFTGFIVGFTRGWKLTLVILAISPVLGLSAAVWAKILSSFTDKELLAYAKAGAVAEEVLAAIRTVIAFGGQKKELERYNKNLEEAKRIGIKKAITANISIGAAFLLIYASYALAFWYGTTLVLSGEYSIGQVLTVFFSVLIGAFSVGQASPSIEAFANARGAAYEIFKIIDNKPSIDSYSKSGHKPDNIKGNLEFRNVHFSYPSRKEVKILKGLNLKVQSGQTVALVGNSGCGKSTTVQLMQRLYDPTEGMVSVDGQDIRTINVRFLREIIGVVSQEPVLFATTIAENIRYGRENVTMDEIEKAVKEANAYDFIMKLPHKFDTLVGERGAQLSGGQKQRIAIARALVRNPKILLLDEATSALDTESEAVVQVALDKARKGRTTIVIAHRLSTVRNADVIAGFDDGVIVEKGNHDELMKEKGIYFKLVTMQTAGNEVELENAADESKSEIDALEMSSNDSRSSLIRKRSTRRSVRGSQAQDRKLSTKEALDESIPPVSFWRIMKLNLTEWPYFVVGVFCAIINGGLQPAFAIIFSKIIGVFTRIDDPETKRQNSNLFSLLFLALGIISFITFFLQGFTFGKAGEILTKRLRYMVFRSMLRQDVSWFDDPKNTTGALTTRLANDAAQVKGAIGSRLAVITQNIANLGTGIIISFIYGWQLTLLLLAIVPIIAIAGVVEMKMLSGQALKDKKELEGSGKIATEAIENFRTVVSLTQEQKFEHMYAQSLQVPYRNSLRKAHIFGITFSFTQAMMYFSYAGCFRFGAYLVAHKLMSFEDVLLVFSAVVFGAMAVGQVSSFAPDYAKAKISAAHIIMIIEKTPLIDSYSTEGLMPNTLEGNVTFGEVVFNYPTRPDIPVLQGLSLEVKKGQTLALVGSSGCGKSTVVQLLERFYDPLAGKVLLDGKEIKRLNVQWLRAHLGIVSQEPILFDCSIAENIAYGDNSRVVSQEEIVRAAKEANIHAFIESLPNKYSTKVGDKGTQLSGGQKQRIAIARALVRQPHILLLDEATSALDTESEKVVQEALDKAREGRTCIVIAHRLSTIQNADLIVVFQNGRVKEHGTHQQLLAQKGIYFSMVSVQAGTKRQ

[16] = stronger effect = lower value, cell number ratio, induced over uninduced
[17] = measured here: relative caspase fold change +Dox/-Dox
[18] = measured here: total cells with miR-34 induction, stronger effect = lower value
[19] = measured here: total cells without miR-34 induction
[20] = MELAS cybrid survival, CellTiter-Glo 48 h, stronger effect = higher value
[21] = Rieske KO mouse fibroblast survival, CellTiter-Glo 72 h

Structure (SMILES): COCC(=O)Nc1c(I)c(C(=O)NCC(O)CO)c(I)c(C(=O)N(C)CC(O)CO)c1I (stereo not given)
- survival [1]: 1.33 (inactive)
- parasite load remaining [2]: 103% (inactive)
- viability [2]: 104%
- nuclear beta-catenin stimulation ([3]; at 10 µM): 3% (inactive)
- nuclear beta-catenin stimulation ([3]; stimulation, at 2 µM): 2.8%
- insulin secretion stimulation [4]: 3.5% (inactive)
- viability decrease [5]: -12.6% (inactive)
- tube area decrease [6]: -13.9% (inactive)
- GLP1 secretion stimulation [7]: -1.2% (inactive)
- inhibition of viability [8]: -4.47% (inactive)
- viability decrease (inhibition) [9]: -13% (inactive)
- viability decrease (inhibition) [10]: -7.9% (inactive)
- fold change [11, 16]: 0.856 (inactive)
- fold change [11, 17]: 1.69
- cell count [11, 18]: 8610
- cell count [11, 19]: 10100
- z-score [12, 20]: -0.386 (inactive)
- z-score [12, 21]: -1.03

Structure (SMILES): CCC(C)(CN(C)C)OC(=O)c1ccccc1 (stereo not given)
- survival [1]: 26.8 (inactive)
- parasite load remaining [2]: 38.1% (inactive) and 188% (inactive)
- viability [2]: 56.2% and 90.3%
- nuclear beta-catenin stimulation ([3]; at 10 µM): -2.1% (inactive)
- nuclear beta-catenin stimulation ([3]; stimulation, at 2 µM): -1.6%
- insulin secretion stimulation [4]: 3% (inactive)
- viability decrease [5]: -25.9% (inactive)
- tube area decrease [6]: -3.6% (inactive)
- GLP1 secretion stimulation [7]: -1.9% (inactive)
- inhibition of viability [8]: -6.83% (inactive)
- viability decrease (inhibition) [9]: 7.2% (inactive)
- viability decrease (inhibition) [10]: -17.6% (inactive)
- fold change [11, 16]: 0.964 (inactive)
- fold change [11, 17]: 0.9
- cell count [11, 18]: 8680
- cell count [11, 19]: 9000
- z-score [12, 20]: 0.476 (inactive)
- z-score [12, 21]: -0.277

Structure (SMILES): CN(Cc1ccc(C(C)(C)C)cc1)Cc1cccc2ccccc12
- parasite load remaining [2]: 43.3% (inactive)
- viability [2]: 140%
- nuclear beta-catenin stimulation ([3]; at 10 µM): -1.4% (inactive)
- nuclear beta-catenin stimulation ([3]; stimulation, at 2 µM): -0.7%
- insulin secretion stimulation [4]: -1% (inactive)
- viability decrease [5]: 37.6% (inactive)
- tube area decrease [6]: 7.1% (inactive)
- GLP1 secretion stimulation [7]: -4% (inactive)
- inhibition of viability [8]: 50.7% (active)
- viability decrease (inhibition) [9]: 62.7% (active)
- viability decrease (inhibition) [10]: 37.8% (inactive)
- fold change [11, 16]: 0.848 (inactive) and 0.895 (inactive)
- fold change [11, 17]: 0.76 and 0.344
- cell count [11, 18]: 7540 and 9920
- cell count [11, 19]: 8900 and 11100
- z-score [12, 20]: -0.284 (inactive) and -0.0947 (inactive) and -0.415 (inactive)
- z-score [12, 21]: -0.307 and 0.166 and -0.508
- z-score [13]: -1.71 (inactive)

Structure (SMILES): NCCC(O)(P(=O)(O)O)P(=O)(O)O
- parasite load remaining [2]: 25.4% (inactive)
- viability [2]: 75%
- nuclear beta-catenin stimulation ([3]; at 10 µM): 1.8% (inactive)
- nuclear beta-catenin stimulation ([3]; stimulation, at 2 µM): -0.1%
- insulin secretion stimulation [4]: -3.4% (inactive)
- viability decrease [5]: -16% (inactive)
- tube area decrease [6]: 8.2% (inactive)
- GLP1 secretion stimulation [7]: 1.4% (inactive)
- inhibition of viability [8]: -1.9% (inactive)
- viability decrease (inhibition) [9]: 16.6% (inactive)
- viability decrease (inhibition) [10]: -6.8% (inactive)
- fold change [11, 16]: 0.878 (inactive)
- fold change [11, 17]: 1.25
- cell count [11, 18]: 9450
- cell count [11, 19]: 10800
- z-score [12, 20]: 0.361 (inactive)
- z-score [12, 21]: -0.434
- z-score [13]: 0.62 (inactive)

Structure (SMILES): NS(=O)(=O)c1cc(C(=O)O)cc(N2CCCC2)c1Oc1ccccc1
- survival [1]: 11.5 (inactive)
- parasite load remaining [2]: 67.6% (inactive)
- viability [2]: 80.6%
- nuclear beta-catenin stimulation ([3]; at 10 µM): 0.5% (inactive)
- nuclear beta-catenin stimulation ([3]; stimulation, at 2 µM): -0.6%
- insulin secretion stimulation [4]: -1% (inactive)
- viability decrease [5]: -7.05% (inactive)
- tube area decrease [6]: -7% (inactive)
- GLP1 secretion stimulation [7]: 1.1% (inactive)
- inhibition of viability [8]: 6.7% (inactive)
- viability decrease (inhibition) [9]: -4.4% (inactive)
- viability decrease (inhibition) [10]: -15.4% (inactive)
- fold change [11, 16]: 0.92 (inactive)
- fold change [11, 17]: 0.688
- cell count [11, 18]: 8630
- cell count [11, 19]: 9380
- z-score [12, 20]: -0.17 (inactive)
- z-score [12, 21]: -0.69

Structure (SMILES): CCC(=O)c1ccc(O)cc1
- nuclear beta-catenin stimulation ([3]; at 10 µM): 2.6% (inactive)
- nuclear beta-catenin stimulation ([3]; stimulation, at 2 µM): -0.5%
- insulin secretion stimulation [4]: 0.1% (inactive)
- viability decrease [5]: 8.05% (inactive)
- tube area decrease [6]: 5.9% (inactive)
- GLP1 secretion stimulation [7]: -2.3% (inactive)
- inhibition of viability [8]: 16.7% (inactive)
- viability decrease (inhibition) [9]: 60.1% (active)
- viability decrease (inhibition) [10]: 25.2% (inactive)
- fold change [11, 16]: 0.903 (inactive)
- fold change [11, 17]: 0.966
- cell count [11, 18]: 7980
- cell count [11, 19]: 8840
- remaining NAD [14]: 10 nM (inactive)

Structure (SMILES): O=C(O)c1ccc[n+]([O-])c1
- nuclear beta-catenin stimulation ([3]; at 10 µM): -0.8% (inactive)
- nuclear beta-catenin stimulation ([3]; stimulation, at 2 µM): 2%
- insulin secretion stimulation [4]: -0.6% (inactive)
- viability decrease [5]: -4.35% (inactive)
- tube area decrease [6]: 11.3% (active)
- GLP1 secretion stimulation [7]: 0% (inactive)
- inhibition of viability [8]: -1.7% (inactive)
- viability decrease (inhibition) [9]: 14.2% (inactive)
- viability decrease (inhibition) [10]: -2.85% (inactive)
- fold change [11, 16]: 0.936 (inactive)
- fold change [11, 17]: 0.969
- cell count [11, 18]: 8660
- cell count [11, 19]: 9250
- remaining NAD [14]: 10 nM (inactive)

Structure (SMILES): CC1(C)CC1C(=O)NC(=CCCCCSCC(N)C(=O)O)C(=O)O (stereo not given)
- nuclear beta-catenin stimulation ([3]; at 10 µM): -2.2% (inactive)
- nuclear beta-catenin stimulation ([3]; stimulation, at 2 µM): -0.6%
- insulin secretion stimulation [4]: 2.2% (inactive)
- viability decrease [5]: 15.4% (inactive)
- tube area decrease [6]: 26.1% (inactive)
- GLP1 secretion stimulation [7]: -4.3% (inactive)
- inhibition of viability [8]: 37.8% (inactive)
- viability decrease (inhibition) [9]: 28.9% (inactive)
- viability decrease (inhibition) [10]: -4% (inactive)
- fold change [11, 16]: 0.936 (inactive)
- fold change [11, 17]: 1.99
- cell count [11, 18]: 9810
- cell count [11, 19]: 10500
- z-score [13]: 0.555 (inactive)

Structure (SMILES): Cc1c(-c2ccccc2)oc2c(C(=O)OCCN3CCCCC3)cccc2c1=O
- fluorescence slope change [15]: 112% (active)
- survival [1]: 21.4 (inactive)
- parasite load remaining [2]: 46% (inactive) and 89.3% (inactive)
- viability [2]: 49.7% and 89.5%
- nuclear beta-catenin stimulation ([3]; at 10 µM): -2.4% (inactive)
- nuclear beta-catenin stimulation ([3]; stimulation, at 2 µM): -1%
- insulin secretion stimulation [4]: 2.9% (inactive)
- viability decrease [5]: -5.1% (inactive)
- tube area decrease [6]: 19.4% (inactive)
- GLP1 secretion stimulation [7]: -5.1% (inactive)
- inhibition of viability [8]: 5.5% (inactive)
- viability decrease (inhibition) [9]: 4.4% (inactive)
- viability decrease (inhibition) [10]: -0.8% (inactive)
- fold change [11, 16]: 0.916 (inactive) and 1.06 (inactive)
- fold change [11, 17]: 1.01 and 0.699
- cell count [11, 18]: 8120 and 9090
- cell count [11, 19]: 8860 and 8560
- z-score [12, 20]: -0.232 (inactive) and 0.0828 (inactive)
- z-score [12, 21]: -0.166 and -0.00233

Structure (SMILES): CN1CCCN(C(c2ccccc2)c2ccc(Cl)cc2)CC1 (stereo not given)
- fluorescence slope change [15]: 122% (active)
- survival [1]: 4.08 (inactive)
- parasite load remaining [2]: 48.8% (inactive) and 98.3% (inactive)
- viability [2]: 42.5% and 88%
- nuclear beta-catenin stimulation ([3]; at 10 µM): 3.7% (inactive)
- nuclear beta-catenin stimulation ([3]; stimulation, at 2 µM): 1.3%
- insulin secretion stimulation [4]: 2.9% (active)
- viability decrease [5]: 96% (active)
- tube area decrease [6]: 38.7% (inactive)
- GLP1 secretion stimulation [7]: 13.9% (inactive)
- inhibition of viability [8]: 96.5% (active)
- viability decrease (inhibition) [9]: 122% (active)
- viability decrease (inhibition) [10]: 71% (active)
- fold change [11, 16]: 0.886 (inactive)
- fold change [11, 17]: 1.48
- cell count [11, 18]: 7610
- cell count [11, 19]: 8580
- z-score [12, 20]: -0.68 (inactive)
- z-score [12, 21]: 0.377
